Measurements reported in PubChem BioAssay (NCATS).
Results filed as inconclusive are left out. Entries that show only a call come without a potency. Values without a mark were called inactive. Active and inactive are the calls of the source. Calls follow the shape of the dose curve; as a rule, active = well fitted curve in the direction sought with a large enough effect; inconclusive = small, poorly fitted or top-dose-only effect, or another doubt; inactive = no such curve, though single readings can be large; an effect the other way counts as inactive or inconclusive.

biological target: Rap guanine nucleotide exchange factor 4 (Homo sapiens) (UniProt Q8WZA2); assay: Confirmatory qHTS for agonist of cAMP-regulated guanine nucleotide exchange factor 4 (EPAC2) (AID 1645884); conditions: EPAC2 GEF activity, Rap1B-BODIPY-GDP fluorescence; series mostly up to 154 µM;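 also: nucleotide exchange releases bodipy-GDP from Rap1 and this lowers its fluorescence; nearly all actives have a fitted effect of over 65% in size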
Sequence (Q8WZA2 whole entry, looked up): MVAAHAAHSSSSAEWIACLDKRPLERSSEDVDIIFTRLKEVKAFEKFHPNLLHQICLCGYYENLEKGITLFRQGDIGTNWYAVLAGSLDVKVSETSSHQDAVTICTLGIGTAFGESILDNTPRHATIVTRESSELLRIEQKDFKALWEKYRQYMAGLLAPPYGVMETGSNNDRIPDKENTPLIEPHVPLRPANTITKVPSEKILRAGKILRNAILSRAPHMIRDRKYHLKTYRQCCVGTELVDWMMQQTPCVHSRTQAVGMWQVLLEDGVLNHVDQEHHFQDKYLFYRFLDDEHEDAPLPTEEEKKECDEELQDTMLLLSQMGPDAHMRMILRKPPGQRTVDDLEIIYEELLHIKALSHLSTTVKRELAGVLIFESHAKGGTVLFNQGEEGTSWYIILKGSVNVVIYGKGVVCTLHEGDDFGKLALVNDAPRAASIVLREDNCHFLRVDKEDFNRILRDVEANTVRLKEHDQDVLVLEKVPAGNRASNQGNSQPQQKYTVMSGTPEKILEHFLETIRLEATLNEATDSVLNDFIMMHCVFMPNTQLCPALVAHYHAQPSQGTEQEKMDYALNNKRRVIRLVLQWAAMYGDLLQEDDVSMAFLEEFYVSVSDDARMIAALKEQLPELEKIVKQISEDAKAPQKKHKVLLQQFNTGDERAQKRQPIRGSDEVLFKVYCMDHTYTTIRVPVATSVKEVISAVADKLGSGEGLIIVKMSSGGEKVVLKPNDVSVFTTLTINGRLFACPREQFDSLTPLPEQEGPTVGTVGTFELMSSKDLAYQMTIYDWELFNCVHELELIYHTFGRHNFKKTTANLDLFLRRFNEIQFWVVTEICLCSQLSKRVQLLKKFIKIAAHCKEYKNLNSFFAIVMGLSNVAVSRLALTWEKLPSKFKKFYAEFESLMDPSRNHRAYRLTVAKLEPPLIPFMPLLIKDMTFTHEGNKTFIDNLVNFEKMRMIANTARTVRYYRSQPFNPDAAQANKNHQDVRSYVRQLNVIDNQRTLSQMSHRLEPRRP

Structure (SMILES)	activation	Potency
Cc1ccc(NC(=O)C2CCN(S(=O)(=O)c3ccc4c(c3)OCCCO4)CC2)nc1	6.5% [at 17.1 µM, percent relative to cAMP agonist control]	–
NC(=O)C1CCN(C(=O)Nc2csc3ccccc23)CC1	–	inactive
OC1CCN(c2c3c(nc4cc(-c5cccc(F)c5)nn24)CCCC3)CC1	–	inactive
CCN1C(=O)/C(=C/c2ccc(N3CCCC3)cc2)NC1=S	1.83% [at 17.1 µM, percent relative to cAMP agonist control]	–
CC1(C)OCC(C2CC(c3ccccc3)NS(=O)(=O)O2)O1 (stereo not drawn)	–	inactive
C/C(=N\N1C(=O)c2ccccc2NC1c1ccco1)c1ccccc1O (stereo not drawn)	–	inactive
O=C(O)CCn1cc(/C=C2\NC(=S)N(c3ccccc3)C2=O)c(-c2ccc(Br)cc2)n1	–	inactive
CC1(C)CC(=O)C=C(c2ccc(F)cc2OCc2ccccc2)C1	–	inactive

biological target: Rap guanine nucleotide exchange factor 4 (Homo sapiens) (UniProt Q8WZA2); assay: Confirmatory qHTS for antagonist of cAMP-regulated guanine nucleotide exchange factor 4 (EPAC2) (AID 1645885); conditions: EPAC2 Rap1B-BODIPY-GDP exchange fluorescence, biochemical; series mostly up to 12.7 µM; also: nearly all actives have a fitted effect of over 25% in size; also: potency is read from the fitted curve at half-maximal effect

Structure (SMILES)	Potency	outcome
COc1ccc2ccccc2c1C(=O)/C=C\c1ccoc1	inactive	–
Oc1ccc(-c2c(-c3ccsc3)sc3ccccc23)cc1	inactive	–
CC(C)CC1C(=O)N(Cc2cn(CCC3OCCO3)nn2)CCS(=O)(=O)N1Cc1ccc(-c2ccc(F)cc2)cc1 (stereo not drawn)	4.26 µM (active)	–
CC(CCc1ccccc1)NC(=O)C1CCN(C(=O)c2sccc2-n2cccc2)CC1 (stereo not drawn)	inactive	–
O=C1C=C(N2CCCCC2)c2ccccc2C1=O	inactive	–
COc1ccc(-n2nnnc2SCC(=O)c2ccc(O)c(O)c2)cc1	inactive	–
COC1C(CO)OC(n2c3c(Cl)cccc3c3c4c(c5c6cccc(Cl)c6[nH]c5c32)C(=O)NC4=O)C(O)C1O (stereo not drawn)	inactive	–
COc1ccc(-c2nn(-c3ccccc3)cc2/C=N/n2cnnc2)cc1OC	inactive	–
C#CCOCCOCCOCCNc1nc(N2CCN(C(=O)[C@H](Cc3cc4ccccc4[nH]3)n3cc([C@@H](N)Cc4ccc(O)cc4)nn3)CC2)nc(N2CCN(C(=O)[C@H](Cc3cc4ccccc4[nH]3)n3cc([C@@H](N)CC(C)C)nn3)CC2)n1	inactive	–
COc1ccc(CCNC(=O)CSc2nc3nc(C)c(Cc4ccc(C)cc4)c(C)n3n2)cc1OC	inactive	–
Cc1cccc(C(=O)Nc2cccc(C(=O)OCc3cc(=O)n4c5c(sc4n3)CCCC5)c2)c1	inactive	–
CN(C)C(CNS(=O)(=O)c1ccc(Cl)cc1)c1cccnc1 (stereo not drawn)	inactive	–
O=C(O)c1[nH]c2ccccc2c1C(c1cc(Cl)cc([N+](=O)[O-])c1O)c1c(C(=O)O)[nH]c2ccccc12	inactive	–
Cn1c(SCc2c(Cl)cccc2Cl)nnc1-c1ccc2nonc2c1	inactive	–
COc1cc2c(cc1OC)C(c1ccccc1)N(C(=O)c1ccco1)CC2 (stereo not drawn)	inactive	–
NNc1nc2c(Cl)cccc2s1	95.3 µM (active)	–
CC1CCN(c2ccc3c(c2)S(=O)(=O)c2ccccc2C3=O)CC1	inactive	–
COc1ccc(-c2n[nH]c3c2C(c2ccc(Cl)cc2Cl)NC3=O)cc1 (stereo not drawn)	inactive	–
COc1cc(NC(=S)NCCC(c2ccccc2)c2ccccc2)cc(OC)c1	inactive	–
O=C(Cc1ccccc1Cl)Nc1ccc(S(=O)(=O)Nc2nccs2)cc1	inactive	–

Structure (SMILES)	Potency	outcome
Cc1ccc(S(=O)(=O)N2[C@@H](c3ccc(Br)cc3)C(C(=O)O)=CC[C@H]2c2ccc(Cl)c(Cl)c2)cc1	33.8 µM (active)	–
CC1CC1C(=O)OCC(=O)NNC(=O)COc1ccc(Br)cc1 (stereo not drawn)	inactive	–
Cc1cn2c(=O)cc(COC(=O)c3ccc(NC(=O)C(C)Oc4ccccc4)cc3)nc2s1 (stereo not drawn)	inactive	–
Cc1ccc(OCCn2cccn2)c(C)c1	inactive	–
Cc1ccc2c(c1)c1c(c(=O)n(-c3cccc(Cl)c3)c(=O)n1C)n2C	inactive	–
Cn1c2ccccc2c2cc(/C=N/NC(=O)c3cc(O)ccc3O)ccc21	inactive	–
CCSc1nc2ccccc2c(=O)n1C1CCOC(C)(C)C1 (stereo not drawn)	inactive	–
Cn1c(=O)c2c(-c3ccccc3Br)n(CCc3ccccc3)cc2n(C)c1=O	–	inactive [at 12.7 µM]
CCCc1[nH]nc2c1C(c1cccnc1)C(C#N)=C(N)O2 (stereo not drawn)	inactive	–
CCc1ccccc1Oc1nc(NC(C)C)nc2ccsc12	inactive	–
CCCOC(=O)c1c(-c2ccccc2)c(-c2ccccc2)nn(C)c1=O	inactive	–
CCN1/C(=C/C(C)=C/c2sc3ccccc3[n+]2CC)Sc2ccccc21	inactive	–
Cc1ccc(NC(=O)C2CCN(S(=O)(=O)c3ccc4c(c3)OCCCO4)CC2)nc1	inactive	–
NC(=O)C1CCN(C(=O)Nc2csc3ccccc23)CC1	12 µM (active)	–
OC1CCN(c2c3c(nc4cc(-c5cccc(F)c5)nn24)CCCC3)CC1	inactive	–
CCN1C(=O)/C(=C/c2ccc(N3CCCC3)cc2)NC1=S	inactive	–
CC1(C)OCC(C2CC(c3ccccc3)NS(=O)(=O)O2)O1 (stereo not drawn)	inactive	–
C/C(=N\N1C(=O)c2ccccc2NC1c1ccco1)c1ccccc1O (stereo not drawn)	inactive	–
O=C(O)CCn1cc(/C=C2\NC(=S)N(c3ccccc3)C2=O)c(-c2ccc(Br)cc2)n1	inactive	–
CC1(C)CC(=O)C=C(c2ccc(F)cc2OCc2ccccc2)C1	inactive	–
